Compound activity from PubChem BioAssay.
E coli Lon inh: inhibits E. coli Lon protease; purified E. coli Lon protease, fluorescence polarization; inhibition, % at 7.94 µM; hit rate 0.42% among 360,000; in the data active = inhibition above about 13%, passing the limit was not always enough;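 also: 0% = enzyme with probe and DMSO and 100% = no enzyme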
EBV gp42 block: EBV gp42 inhibition. hit rate 0.42% among 220,000. inhibition, % (tested at 21.74 µM). Fluorescence polarization binding assay, mP read-out. Q1HVG2; in the data active = inhibition above about 50%
Target sequence (Q1HVG2 whole entry, looked up): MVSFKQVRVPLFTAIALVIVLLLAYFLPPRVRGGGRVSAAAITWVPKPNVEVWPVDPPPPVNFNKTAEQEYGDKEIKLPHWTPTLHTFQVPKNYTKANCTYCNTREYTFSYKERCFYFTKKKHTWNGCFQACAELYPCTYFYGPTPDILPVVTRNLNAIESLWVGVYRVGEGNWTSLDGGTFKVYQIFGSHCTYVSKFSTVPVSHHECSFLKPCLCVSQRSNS
GLD-1 TGE inh: GLD-1-TGE RNA interaction inhibition (C. elegans); Q17339; inhibition, % at 5.96 µM; hit rate 0.44% among 320,000; purified GLD-1 + fluorescein TGE RNA, fluorescence polarization;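 active = percent inhibition above a per-plate cutoff, the plate mean of test compounds plus 3 SD, cut at about 30% in these data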;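 also: 0% = DMSO wells with GLD-1 and probe and 100% = wells lacking GLD-1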
Bcl-xL primary: inhibitors of human Bcl-xL; AID 2129; hit rate 0.7% among 320,000; GST-Bcl-xL / FITC-Bim BH3 peptide fluorescence polarization; inhibition, % at 10.9 µM;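 active = inhibition above the mean of all tested compounds plus 3 SD, cutoff set per campaign, cut at about 30% in these data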;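 also: 0% = DMSO wells and 100% = unlabeled Bim-BH3 peptide competitor; inhibitors lower millipolarization by displacing the labeled peptide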
MCL1-BIM inh: MCL1-BIM-BH3 interaction inhibition (human); Q07820; GST-MCL1 / FITC-Bim-BH3 fluorescence polarization; inhibition, % at 10.9 µM; hit rate 0.68% among 320,000;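 active = inhibition above the mean inhibition of all tested compounds plus 3 SD, set per campaign, cut at about 40% in these data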;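 also: 0% = DMSO wells and 100% = unlabeled Bim-BH3 peptide control; higher means more loss of mP so more displacement of Bim peptide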
MEX-5 binding: C. elegans MEX-5 TCR-2 RNA binding activity; AID 1832; activity score (negative = inhibition of binding), % at 10 µM; hit rate 0.38% among 300,000; Q9XUB2; MEX-5/FITC-TCR2 RNA binding, fluorescence polarization; hits give low values;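 active = inhibition past about -25% in most replicates, and total fluorescence under double the plate's negative control median, limit read from the data; inconclusive = replicates evenly split on the limit, or fluorescence at least double controls; inactive = too little inhibition in most replicates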;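 also: 0% = DMSO and -100% = 5 µM competing unlabeled TCR2 RNA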
Target sequence (Q9XUB2 whole entry, looked up): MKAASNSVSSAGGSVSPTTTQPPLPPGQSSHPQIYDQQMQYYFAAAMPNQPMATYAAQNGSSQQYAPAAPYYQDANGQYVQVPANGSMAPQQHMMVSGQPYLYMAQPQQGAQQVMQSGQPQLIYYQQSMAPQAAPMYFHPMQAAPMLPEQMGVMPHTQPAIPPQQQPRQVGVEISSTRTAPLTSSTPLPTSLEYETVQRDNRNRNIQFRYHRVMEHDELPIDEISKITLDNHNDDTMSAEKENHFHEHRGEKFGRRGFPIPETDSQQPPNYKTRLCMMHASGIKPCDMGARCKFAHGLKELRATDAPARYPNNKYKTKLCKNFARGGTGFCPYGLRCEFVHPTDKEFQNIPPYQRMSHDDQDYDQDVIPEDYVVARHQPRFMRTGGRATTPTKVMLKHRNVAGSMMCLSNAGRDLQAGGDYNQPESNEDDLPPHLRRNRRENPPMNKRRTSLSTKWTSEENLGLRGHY
Active calls of the source: *; ? = inconclusive; nt = no result shown. This is a sample that favours compounds with a hit; in the whole collection about 1.5% have one here.

SMILES | E coli Lon inh | EBV gp42 block | GLD-1 TGE inh | Bcl-xL primary | MCL1-BIM inh | MEX-5 binding
COc1ccc(NC(=S)N(CCCOC(C)C)C2CCN(C(C)=O)CC2)cc1Cl | -3.4 | nt | 1.1 | 4.7 | -0.4 | 0.9
CCOC(=O)C1=C(O)/C(=C\c2cc(C)n(-c3ccccc3F)c2C)N=C1C | 2.8 | 9.0 | 28.8 | 48.1* | 37.1 | -3.4
CCC(c1nnnn1-c1ccc2c(c1)OCCO2)N1CCN(c2ccccc2OC)CC1 (centres undefined) | -1.8 | nt | nt | nt | nt | nt
CCCCC1=CC2=C(c3ccco3)C(=O)C(C)(OC(=O)c3ccc(OC)cc3)C(=O)C2=CN1Cc1ccccc1 (centres undefined) | -17.4 | 52.3* | 44.4* | 37.0* | 31.6 | -8.0
COC(=O)CNc1c(-c2ccccn2)nc2ccc(Br)cn12 | 0.3 | 22.1 | 50.3* | 46.7* | 55.1* | nt
O=C(CN1C(=O)c2ccccc2C1=O)Nc1cc(C(=O)O)cc(C(=O)O)c1 | 6.8 | nt | 63.8* | 6.5 | 7.2 | -0.7
COc1ccccc1NC(=O)Cn1cncc1-c1ccc([N+](=O)[O-])cc1 | 2.5 | -17.4 | 1.6 | -0.5 | 1.8 | -0.7
Cc1cccc(C)c1NC(=O)C(c1ccccc1OC(F)(F)F)N1CCN(C/C=C/c2ccccc2)CC1 (centres undefined) | 3.9 | nt | nt | nt | nt | nt
COCc1cccc(-c2csc(C(C)(O)c3ccccc3)n2)c1 (centres undefined) | -3.2 | nt | nt | nt | nt | nt
CCCCC1=CC2=CC(=O)C(C)(OC(=O)CC)C(=O)C2=CO1 (centres undefined) | -9.7 | nt | 36.8* | 18.1 | 31.7 | -23.2
O=C(NCc1cccs1)c1ccc2sc(C3=C[C@@H](O)[C@@H](O)[C@@H](CO)O3)nc2c1 | -2.5 | nt | nt | nt | nt | nt
Cn1cc(/C=N/n2cnc3scc(-c4ccc(Cl)cc4)c3c2=O)c2ccccc21 | 2.2 | 6.0 | 3.2 | 4.9 | 10.1 | -27.5*
CCc1c(C)sc(NC(=O)c2ccccc2[N+](=O)[O-])c1C(N)=O | 5.2 | 7.1 | -2.2 | 9.8 | 14.4 | -0.4
CCNC(=O)C1(C)CCN(C(=O)c2c(-c3ccccc3)noc2C)C1 (centres undefined) | 2.6 | nt | nt | nt | nt | nt
COc1cc(/C=C(\C#N)c2nc3ccccc3[nH]2)cc(Br)c1OCc1ccccc1 | -26.1 | -11.8 | -11.6 | -7.4 | -31.3 | -1.8
CCOc1ccccc1C(=O)NCCCCNC(=O)c1ccccc1OCC | -0.5 | nt | 5.6 | 1.9 | 9.9 | 1.1
Cc1ccc(C)c(S(=O)(=O)C(C#N)c2nc3ccccc3nc2N2CCOCC2)c1 (centres undefined) | -1.9 | -21.5 | 11.7 | 12.6 | 13.3 | -2.9
Cn1c(=O)c(-c2cc(=O)[nH][nH]2)c(O)c2ccccc21 | 1.4 | -4.3 | -6.0 | 1.1 | 5.5 | -30.3*
N#Cc1sc2nc(-c3cccs3)cc(-c3ccc(Cl)cc3)c2c1N | 0.1 | -32.4 | 8.0 | 1.9 | 7.5 | 4.1
C=CCOc1nc2c(c(=O)n(C)c(=O)n2C)n1C | -0.8 | 1.6 | -0.4 | 36.0* | -7.4 | -1.0
O=C(CSc1nnc2ccccn12)Nc1ccccc1C(=O)O | -8.8 | -5.8 | 1.4 | 6.4 | 6.6 | 1.3
CC1=C(C(=O)OCC(Br)(Br)Br)C(c2cccc([N+](=O)[O-])c2)NC(=O)N1CCCC(=O)O (centres undefined) | 3.6 | nt | 0.0 | 4.4 | 8.3 | 1.1
COc1ccc(NS(=O)(=O)c2cc(OC)ccc2OC)cc1 | -5.7 | nt | -1.7 | 37.3* | 4.3 | -1.1
Cc1ccc(C(=O)ONc2ccc(N=NC(=O)c3ccccc3O)cc2)cc1 | 2.7 | 92.6* | 10.2 | 4.6 | 8.4 | -0.1
O=C(O)c1ccc(/C=C/C(=O)c2ccc3c(c2)OCCCO3)cc1 | 7.0 | nt | -0.1 | 4.0 | 2.0 | -0.8
SMILES | E coli Lon inh | EBV gp42 block | GLD-1 TGE inh | Bcl-xL primary | MCL1-BIM inh | MEX-5 binding
Nc1sc2c(c1C(=O)NC1CCS(=O)(=O)C1)CCC2 (centres undefined) | -14.2 | -4.6 | -2.8 | 31.5* | 26.3 | -0.8
CC1=Nc2cccc3cccc(c23)N1C | 2.3 | -18.4 | 5.3 | 0.7 | 2.2 | -28.6*
CCN(C(=O)c1ccc2c(=O)n3c(nc2c1)CCCCC3)c1cc(OC)ccc1OC | 8.7 | nt | -3.8 | -2.3 | -9.0 | -1.5
CCCS(=O)(=O)NC(=O)C1(C)CCCN(C(=O)c2ccccc2C(F)(F)F)C1 (centres undefined) | 8.5 | nt | nt | nt | nt | nt
CCOC(=O)C1CCCN(Cc2c(C(=O)N3CCOCC3)nc3ccccn23)C1 (centres undefined) | 4.3 | -11.4 | 0.2 | 1.5 | 5.2 | -0.6
O=C(CN1CCN(C(=O)c2ccco2)CC1)N1CCc2[nH]c3ccccc3c2C1 | nt | 0.5 | -17.1 | 35.7* | 29.8 | -7.4
Cc1ccc2sc(NNC(=O)c3cc(=O)c4ccccc4o3)nc2c1C | -3.7 | -7.7 | -0.1 | 1.8 | 14.8 | -64.0*
NS(=O)(=O)c1ccc(CCNc2ncnc3c2c(-c2ccccc2)cn3-c2ccc(F)cc2)cc1 | 3.7 | -19.5 | 8.9 | 4.8 | 5.6 | -3.6
N#Cc1c(OCC(=O)c2ccccc2)nc2c(c1-c1ccco1)CCc1ccccc1-2 | -3.7 | -24.3 | 13.0 | 33.7* | 35.0 | 1.8
NC(=O)c1c(NC(=O)c2c(F)cccc2F)sc2c1CCN(Cc1ccccc1)C2 | -48.0 | nt | -30.6 | -19.2 | -22.4 | -35.4*
Cc1cccc(-n2nc3c(c2NC(=O)C2CC2)CS(=O)(=O)C3)c1C | 5.8 | nt | 0.4 | 1.0 | 2.1 | -1.0
Cc1cccc(N=Nc2c(O)[nH]c3ccc(Br)cc23)c1 | -11.2 | nt | -5.8 | 14.6 | 4.0 | -32.6*
CCOC(=O)CC(=O)CSc1nc2ccc(C)cc2cc1C#N | -9.6 | 26.1 | 83.2* | 28.8 | 14.6 | nt
O=C(OCCN1C(=O)c2cccc3c(N4CCOCC4)ccc(c23)C1=O)c1ccc(Cl)cc1 | -21.7 | 123.2* | 7.6 | 20.4 | -0.8 | ?
COc1ccc(-c2nc3ccccc3nc2-c2ccccc2)cc1 | 0.4 | -23.3 | -10.2 | 2.1 | 7.1 | -1.5
O=C1N=C(N2CCOCC2)S/C1=C\c1ccc(-c2ccccc2Cl)o1 | 4.0 | 3.0 | -1.9 | 40.0* | 31.3 | ?
COc1cc(CN2CCN(c3cccc(C)c3C)CC2)cc(OC)c1O | -1.7 | 111.2* | 7.0 | 3.1 | 0.4 | -1.1
COc1ccc(OC)c(C(O)c2ncc(-c3cccc4ccccc34)[nH]2)c1 (centres undefined) | -0.7 | nt | nt | nt | nt | nt
CCOc1ccc2nc(SCC(=O)N3c4ccccc4Sc4ccccc43)c(C#N)cc2c1 | -23.4 | -48.1 | 47.7* | 54.8* | 1.0 | -0.1
CC1N(C)c2cc(NC(=O)c3ccco3)ccc2C1(C)C (centres undefined) | -11.6 | -0.2 | 35.9* | 26.9 | 28.5 | 1.7
Cc1nn(-c2ccc(N3CCOCC3)nn2)c(C)c1CCC(=O)N1CCN(C)CC1 | -5.4 | nt | 2.0 | 1.1 | -7.2 | -0.9
COc1ccc(C(=O)N=c2c(C#N)cc3c(=O)n4cccc(C)c4nc3n2Cc2ccco2)cc1 | nt | 22.5 | nt | nt | nt | -40.5*
CC(C)(C)OC(=O)NCCCC1=CC2=CC(=O)C(C)(OC(=O)c3ccc(Cl)nc3)C(=O)C2=CO1 (centres undefined) | nt | nt | 92.6* | 80.2* | 85.3* | ?
COC(=O)c1ccccc1C(=O)N(c1ccccc1)c1ccccc1 | -9.1 | nt | 2.8 | 1.6 | 5.9 | 2.3
Cn1c(C(=O)N2CCN(c3nc4ccccc4s3)CC2)cc2sccc21 | 3.9 | -4.3 | 2.9 | 3.2 | 0.8 | 1.3
CSc1ncc(CNc2cc([N+](=O)[O-])ccc2C)c(N)n1 | -0.1 | nt | -0.9 | -0.4 | -9.2 | -1.7
Cc1ccc2nc3c(cc(C(=O)NCCN4CCOCC4)c(=N)n3CCCN3CCOCC3)c(=O)n2c1 | 2.4 | nt | 1.1 | 9.7 | 8.6 | -0.4
